Laboratory results taken from PubChem BioAssay (NCATS).
Records with an inconclusive call do not appear. Calls of active or inactive are those of the source. Calls come from the whole dose curve; as a rule, active = well fitted curve in the direction sought with a large enough effect; inconclusive = small, poorly fitted or top-dose-only effect, or another doubt; inactive = no such curve, though single readings can be large; an effect the other way counts as inactive or inconclusive.

How the values were obtained:
[1] = Quantitative highthroughput screen to assess conditional lethalithy of NOMO1 cells grown in RPMI1640 with dialyzed fetal bovine serum (RPMI+ds) (AID 1963877); note: nearly all actives have a fitted effect of over 30% in size;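 for viability: series mostly up to about 46 µM; 100% = DMSO control wells and 0% = empty wells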
Summary of the method: (§1)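 Each medium arm—HPLM with 10% dialyzed FBS, or RPMI1640 with 5 mM glucose and 10% untreated or dialyzed FBS—was screened against an 11-point, 3-fold compound titration for 48 h at 37 °C, with CellTiter-Glo luminescence as endpoint.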

[2] = Quantitative highthroughput screen to assess conditional lethalithy of NOMO1 cells grown in Human Plasma-Like Medium with dialyzed fetal bovine serum (HPLM+ds) (AID 1963878); note: nearly all actives have a fitted effect of over 35% in size;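 for viability: 100% = DMSO wells and 0% = empty wells on each plate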
Summary of the method: as §1

[3] = Quantitative highthroughput screen to assess conditional lethalithy of P12 Ichikawa cells grown in Human Plasma-Like Medium with dialyzed fetal bovine serum (HPLM+ds) (AID 1963879); conditions: Potency: viability; note: nearly all actives have a fitted effect of over 35% in size; for viability: series mostly up to about 46 µM
Summary of the method: as §1

[4] = Quantitative highthroughput screen to assess conditional lethalithy of P12 Ichikawa cells grown in RPMI1640 with dialyzed fetal bovine serum (RPMI+ds) (AID 1963880); conditions: Potency: P12-Ichikawa viability; note: nearly all actives have a fitted effect of over 35% in size;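 for viability: 100% = DMSO wells and 0% = empty wells on each plate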
Summary of the method: as §1

[5] = Quantitative highthroughput screen to assess conditional lethalithy of P12 Ichikawa cells grown in RPMI1640 with untreated serum (RPMI+s) (AID 1963881); conditions: Potency: viability; note: nearly all actives have a fitted effect of over 35% in size;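 for viability: series mostly up to about 46 µM; 100% = DMSO wells and 0% = empty wells without cells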
Summary of the method: as §1

[6] = Quantitative highthroughput screen to assess conditional lethalithy of SEM cells grown in Human Plasma-Like Medium with dialyzed fetal bovine serum (HPLM+ds) (AID 1963882); note: nearly all actives have a fitted effect of over 35% in size; for viability: series mostly up to about 46 µM
Summary of the method: as §1

[7] = Quantitative highthroughput screen to assess conditional lethalithy of SEM cells grown in RPMI1640 with unreated serum (RPMI+s) (AID 1963883); note: nearly all actives have a fitted effect of over 35% in size;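 for viability: 100% = DMSO wells and 0% = empty wells without cells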
Summary of the method: as §1

[8] = Quantitative highthroughput screen to assess conditional lethalithy of SEM cells grown in RPMI1640 with dialyzed fetal bovine serum (RPMI+ds) (AID 1963884); note: nearly all actives have a fitted effect of over 35% in size;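 for viability: series mostly up to about 46 µM; 100% = DMSO control wells and 0% = empty wells without cells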
Summary of the method: as §1

[9] = Cellular viability qHTS for adrenocortical cancer (ACC) cell line SW-13 (AID 1963989); conditions: SW-13 ACC cells viability, CellTiter-Glo, 48 h; activity (max response): active compounds read low; note: nearly all actives have a fitted effect of over 65% in size;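 for activity (max response): cells grown in serum-free medium with ITS supplement; % is set by controls: 0 for no effect and ±100 for the full control effect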
Summary of the method: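 Viability was read as CellTiter-Glo luminescence after 48 h compound treatment (up to 46 uM final) of SW-13 cells grown serum-free; titration curves were fit with a four-parameter logistic model to give IC50 and efficacy.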

[10] = Cellular viability qHTS for adrenocortical cancer (ACC) cell line NCI-H295R (AID 1963990); note: nearly all actives have a fitted effect of over 60% in size
Summary of the method: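 CellTiter-Glo ATP luminescence, read 48 h after compound addition, measured viability of NCI-H295R adrenocortical cells grown serum-free with ITS. Final concentrations spanned up to 46 uM. Data normalized to DMSO and doxorubicin, fitted for IC50 and maximal response.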

[11] = Quantitative highthroughput screen to assess conditional lethalithy of NOMO1 cells grown in RPMI1640 with untreated serum (RPMI+s) (AID 1963876); note: nearly all actives have a fitted effect of over 35% in size
Summary of the method: as §1
Potency is the fitted concentration of half-maximal effect.

COC(=O)N[C@H](C(=O)N1CCC[C@@H]1c1ncc(-c2ccc(-c3ccc(-c4cnc([C@@H]5CCCN5C(=O)[C@@H](NC(=O)OC)C(C)C)[nH]4)cc3)cc2)[nH]1)C(C)C
inactive: Potency [1] | Potency [2] | Potency [3] | Potency [4] | Potency [5] | Potency [6]

O=C(C=Cc1cccc(S(=O)(=O)Nc2ccccc2)c1)NO
active: Potency [1] 12.1 µM | Potency [2] 13.6 µM | Potency [3] 4.81 µM | Potency [5] 4.29 µM | Potency [6] 0.679 µM | Potency [7] 0.605 µM | Potency [8] 0.762 µM

CC[C@]1(O)C[C@@H]2CN(CCc3c([nH]c4ccccc34)[C@@](C(=O)OC)(c3cc4c(cc3OC)N(C=O)[C@@H]3C45CCN4CC=C[C@](CC)([C@H]45)[C@@H](OC(C)=O)[C@]3(O)C(=O)OC)C2)C1 (some centres undefined)
inactive: Potency [1] | Potency [2] | Potency [3] | Potency [4] | Potency [5]

CCOC(=O)N1CCN([N+]([O-])=NOc2cc(ON=[N+]([O-])N3CCN(C(=O)OCC)CC3)c([N+](=O)[O-])cc2[N+](=O)[O-])CC1
inactive: Potency [1] | Potency [2] | Potency [3] | Potency [4] | Potency [5] | Potency [6] | Potency [7]

CC(C)c1c(C(=O)Nc2ccccc2)c(-c2ccccc2)c(-c2ccc(F)cc2)n1CC[C@H](O)C[C@@H](O)CC(=O)O
inactive: Potency [6]
active: Potency [1] 16.6 µM | Potency [2] 18.7 µM

O=c1cc(-c2ccc(O)cc2)oc2cc(O)cc(O)c12
active: Potency [1] 18.7 µM
inactive: Potency [3] | Potency [4] | Potency [5] | Potency [6] | Potency [7] | activity (max response) [9] -18.3% | Potency [10]

CN(C)CCOc1cc(-c2cn[nH]c2)ccc1NC(=O)C1COc2ccccc2O1 (centres undefined)
active: Potency [1] 6.62 µM | Potency [10] 17.8 µM
inactive: Potency [3] | Potency [4]

OC[C@H]1O[C@@H](Oc2cc(O)cc(C=Cc3ccc(O)cc3)c2)[C@H](O)[C@@H](O)[C@H]1O
active: Potency [1] 2.35 µM
inactive: Potency [3] | Potency [4] | Potency [5] | Potency [6] | Potency [7] | Potency [8]

C=CCc1cccc(C=NNC(=O)CN2CCN(Cc3ccccc3)CC2)c1O
active: Potency [1] 16.6 µM | Potency [2] 18.7 µM | Potency [3] 16.6 µM | Potency [4] 13.2 µM | Potency [5] 14.8 µM | Potency [6] 10.5 µM | Potency [7] 16.6 µM | Potency [8] 8.33 µM

CCOc1cc(N)c(Cl)cc1C(=O)NCC1CN(Cc2ccc(F)cc2)CCO1 (centres undefined)
inactive: Potency [1] | Potency [2] | Potency [3] | Potency [4] | Potency [5] | Potency [6] | Potency [7] | Potency [8] | Potency [10]

CC(=O)O[C@]1(C(C)=O)CC[C@H]2[C@@H]3C=C(C)C4=CC(=O)CC[C@]4(C)[C@@H]3CC[C@@]21C
inactive: Potency [1] | Potency [2] | Potency [3] | Potency [4] | Potency [5] | Potency [6] | Potency [7] | Potency [8]

CN(C)CCN(C)C(=O)c1ccc(NC(=O)Nc2ccc(-c3nc(N4CCOCC4)c4ccn(CC(F)(F)F)c4n3)cc2)cc1
active: Potency [11] 132 nM | Potency [9] 708 nM | Potency [10] 3.16 µM

CC(C)c1onc(-c2c(Cl)cccc2Cl)c1COc1ccc(C=Cc2cccc(C(=O)O)c2)c(Cl)c1
inactive: Potency [1] | Potency [2] | Potency [3] | Potency [4] | Potency [5] | Potency [6] | Potency [7]

CN(C)CCN(Cc1ccc(Cl)cc1)c1ccccn1
inactive: Potency [1] | Potency [2] | Potency [3] | Potency [4] | Potency [5] | Potency [6] | Potency [7] | Potency [8] | activity (max response) [9] -3.95% | Potency [10]

CC(C)N1[N]C(=C2C=c3cc(O)ccc3=N2)c2c(N)ncnc21
active: Potency [1] 7.43 µM | Potency [2] 0.935 µM | Potency [5] 4.18 µM | Potency [6] 1.48 µM | Potency [8] 2.64 µM

O=C(C=Cc1c(C(=O)O)[nH]c2cc(Cl)cc(Cl)c12)Nc1ccccc1
inactive: Potency [1] | Potency [2] | Potency [3] | Potency [4] | Potency [5]

CC[C@H]1OC(=O)[C@H](C)[C@@H](O[C@H]2C[C@@](C)(OC)[C@@H](O)[C@H](C)O2)[C@H](C)[C@@H](O[C@@H]2O[C@H](C)C[C@H](N(C)C)[C@@H]2O)[C@](C)(O)C[C@@H](C)CN(C)[C@H](C)[C@@H](O)[C@]1(C)O
inactive: Potency [1] | Potency [2]
